PubChem BioAssay (NCATS)
“And” between values parts separate entries of the source, which are not always exact repeats. Equal entries are not always repeated. Records with an inconclusive call do not appear. The source made the active and inactive calls. Unless noted, the call rests on the fitted dose curve; in most records, active means well fitted curve in the direction sought with a large enough effect; inconclusive means small, poorly fitted or top-dose-only effect, or another doubt; inactive means no such curve, though single readings can be large; an effect the other way counts as inactive or inconclusive.

Assays:
[1] = qHTS profiling of the MIPE4 collection as inhibitors of Plasmodium falciparum (HB3) proliferation (AID 743347; call rule not given here;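 further: plate controls were DMSO vehicle wells for no effect and artemisinin wells for full effect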); conditions: P. falciparum HB3 in erythrocytes, SYBR Green DNA, 72 h; at 28.5 µM (top of the series) unless noted
Method in brief: (§1)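 Parasite DNA was quantified by SYBR Green I fluorescence (ex 485, em 535 nm) after overnight lysis in saponin/Triton buffer at room temperature. Cultures at 0.3% parasitemia and 2.5% hematocrit were first exposed to compound for 72 h at 37 C; signals were normalised to artemisinin (0.29 uM) and vehicle wells.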

[2] = High-throughput drug toxicity screening in the BPDCN cell line Gen2.2 (AID 1224824; call rule not given here); conditions: Gen2.2 BPDCN cells; at 45.8 µM (top of the series) unless noted
Method in brief: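 Seed 500 exponentially growing Gen2.2 cells/well; add compounds by pin tool; incubate 48 h, 37 °C, 5% CO2; add CellTiter-Glo, 15 min RT; read luminescence. % activity vs DMSO (100%) and bortezomib (0%).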

[3] = High-throughput drug toxicity screening in the BPDCN cell line Cal-1 (AID 1224825; call rule not given here); conditions: Cal-1 BPDCN cell viability, qHTS; at 45.8 µM (top of the series) unless noted
Method in brief: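 Percent activity derived from CellTiter-Glo luminescence, scaling DMSO to 100% and 9.2 uM final bortezomib to 0%. BPDCN Cal-1 cells (500/well, RPMI plus 10% FBS) incubated with compounds 48 hours at 37C before reading.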

[4] = qHTS assay for measurement of the activity of small molecule inhibitors on Zika virus induced Caspase-3 activity in human iPSC derived neural progenitor cells (hNPCs) (AID 1224857); further: % of control where 0% means no effect; nearly all actives have a fitted effect of over 65% in size
Method in brief: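 Values are percent inhibition of virus-induced caspase-3/7 signal, scaled between uninfected cells and ZIKV-infected cells. Infection used 2 FFU/cell for 6 h after 1 h compound exposure.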

[5] = qHTS assay for measurement of the activity of small molecule inhibitors on Zika virus induced Caspase-3 activity in human astrocytoma cells (AID 1224859);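 further: plate controls were ZIKV-infected untreated cells for no effect and uninfected cells for full effect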
Method in brief: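 Compound added 1 h pre-infection; ZIKV 2 FFU/cell on SNB-19 cells, 6 h, 37 C/5% CO2. Caspase-Glo 3/7 luminescence; values as % inhibition of ZIKV-induced caspase activity.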

[6] = qHTS Screen of the MIPE 4.0 Collection Against Ewings Sarcoma (RDES) (AID 1259252); further: nearly all actives have a fitted effect of over 35% in size; further: potency means the concentration at half of the fitted maximal effect
Method in brief: (§2)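 After a 4 h attachment period in RPMI/5% FBS, cells were pin-dosed with test compounds; DMSO served as negative and 9.2 uM bortezomib (final) as positive control. Luminescent CellTiter-Glo signal at 48 h defined viability.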

[7] = qHTS Screen of the MIPE 4.0 Collection Against Ewings Sarcoma (TC71) (AID 1259253); further: nearly all actives have a fitted effect of over 40% in size; further: potency means the concentration at half of the fitted maximal effect
Method in brief: as §2

[8] = qHTS Screen of the MIPE 4.0 Collection Against Ewings Sarcoma (EW8) (AID 1259255); further: nearly all actives have a fitted effect of over 35% in size; further: potency means the concentration at half of the fitted maximal effect;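 on viability: 100% = DMSO-treated cells and 0% = medium-only wells without cells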
Method in brief: as §2

[9] = qHTS Screen of the MIPE 4.0 Collection Against Ewings Sarcoma (TC32) (AID 1259256); further: nearly all actives have a fitted effect of over 45% in size; further: potency means the concentration at half of the fitted maximal effect
Method in brief: as §2

[10] = qHTS assay to identify small molecule inhibitors of chordoma cells - UCH-1 (AID 1259355); further: nearly all actives have a fitted effect of over 55% in size; further: potency means the concentration at half of the fitted maximal effect
Method in brief: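 800 cells/well, overnight attach; compounds pinned at 15 concs, then auranofin/camptothecin/doxorubicin/rubitecan/topotecan combo added; 48hr 37 C, 5% CO2; CellTiter-Glo, 30min RT, luminescence.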

[11] = qHTS assay to identify small molecule inhibitors of chordoma cells - UCH-2 (AID 1259356); further: on the % scale 0 is the no-effect control and ±100 the full control effect
[12] = qHTS profiling of the MIPE4 collection as inhibitors of Plasmodium falciparum (DD2) proliferation (Rep 2) (AID 743346; call rule not given here); conditions: P. falciparum Dd2 in erythrocytes, SYBR Green DNA, 72 h; at 28.5 µM (top of the series) unless noted
Method in brief: as §1

[13] = Natriuretic polypeptide receptor (hNpr1) antagonism - Pilot counterscreen GloSensor control cell line (AID 1347045; calls by dose curve; further: on the % scale 0 is the no-effect control and ±100 the full control effect)
Method in brief: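 Cells were first seeded and incubated overnight at 37C, then loaded with 2% GloSensor substrate for 2 h. Compounds were added for 30 min at room temperature, followed by a baseline read, 50 uM SNP and a final read after 20 min.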

[14] = P-glycoprotein substrates identified in KB-8-5-11 adenocarcinoma cell line, qHTS therapeutic library screen (AID 1346987); further: nearly all actives have a fitted effect of over 65% in size; further: potency means the concentration at half of the fitted maximal effect
Method in brief: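 Luminescence from CellTiter-Glo, read 5 min after addition, quantified survival of KB-8-5-11 (P-gp-overexpressing) cells exposed to compounds for 72 h. AC50 was derived from concentration-response curves.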

[15] = Identifying Small Molecule Inhibitors of Pancreatic Cancer Stem Cells (A278, Adherent) (AID 1259361);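 further: viability read after 48 h compound exposure; nearly all actives have a fitted effect of over 35% in size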
Method in brief: (§3)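 Adherent (2D) versus sphere (3D) formats; spheres generated 14 d in SCM beforehand. Compound transferred by pin tool after 4 h, 48 h incubation, CellTiter-Glo endpoint.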

[16] = Identifying Small Molecule Inhibitors of Pancreatic Cancer Stem Cells (SN12C, Adherent) (AID 1259358);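 further: potency means the concentration at half of the fitted maximal effect; cell survival measured after 48 h of compound exposure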
Method in brief: as §3

[17] = Identifying Small Molecule Inhibitors of Pancreatic Cancer Stem Cells (Panc1, Spheroid) (AID 1259359); conditions: Panc1 spheroid cancer stem cell viability;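 further: potency means the concentration at half of the fitted maximal effect; compound exposure lasted 48 h before reading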
Method in brief: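 Monolayer and spheroid cultures are compared. Spheroids form over 14 days in stem cell medium on hydrogel-coated low-attachment plates, then are exposed to compound for 48 h before CellTiter-Glo luminescence.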

[18] = Identifying Small Molecule Inhibitors of Pancreatic Cancer Stem Cells (SN12C, Spheroid) (AID 1259360); conditions: Potency: SN12C spheroid viability; further: potency means the concentration at half of the fitted maximal effect
Method in brief: as §3

[19] = Identifying Small Molecule Inhibitors of Pancreatic Cancer Stem Cells (Panc1, Adherent) (AID 1259362); conditions: Potency: viability; further: potency means the concentration at half of the fitted maximal effect
Method in brief: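 Endpoint: ATP-based luminescence, 48 h drug exposure. Bortezomib at 9.2 uM final as full-kill control; DMSO vehicle as negative control; activity normalized between vehicle and cell-free wells.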

[20] = Identifying Small Molecule Inhibitors of Pancreatic Cancer Stem Cells (A2780, Spheroid) (AID 1259357); conditions: Potency: A2780 spheroid viability;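 further: potency means the concentration at half of the fitted maximal effect; compound exposure lasted 48 h before the ATP luminescence read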
Method in brief: as §3

Row | SMILES | growth, % of control [1] [%] | cell viability, % of control (lower = more cytotoxic) [2] [%] | viability (% of control) [3] [%] | Potency [4] | Potency [5] | Potency [6] | Potency [7] | Potency [8] | Potency [9] | Potency [10] | Potency [11] | parasite growth, % of control (lower = inhibition) [12] [%] | Potency [13] | Potency [14] | IC50 (viability decrease) [15] | Potency [16] | Potency [17] | Potency [18] | Potency [19] | Potency [20]
1 | NS(=O)(=O)c1cc(C(=O)O)c(NCc2ccco2)cc1Cl | 84.6 | 75.9 | 108 | inactive | inactive | inactive | inactive | inactive | inactive | inactive | inactive | – | – | – | – | – | – | – | – | –
2 | Nc1nc(N)c(N=O)c(OCC2CCCCC2)n1 | 36.5 | 18.1 | 15.6 | inactive | inactive | 14800 nM (active) | 16600 nM (active) | 18700 nM (active) | 9350 nM (active) | – | – | 32.9 | inactive | – | – | – | – | – | – | –
3 | Cc1cc(Cl)ccc1OCCCC(=O)NO | 41.9 | 21.7 | 3.6 | inactive | inactive | 743 nM (active) | 9350 nM (active) | 1050 nM (active) | – | – | – | 42.1 | – | – | – | – | – | – | – | –
4 | COc1cc2c(cc1OC)C1CC(=O)C(CC(C)C)CN1CC2 (centres undefined) | 67.9 | 141 | 100 | inactive | inactive | inactive | inactive | inactive | inactive | – | – | 77.8 | inactive | inactive | – | – | – | – | – | –
5 | CC1(C)CCC(C)(C)c2cc(NC(=O)c3ccc(C(=O)O)cc3)ccc21 | 49.3 | 73.5 | 66 | inactive | inactive | 23500 nM (active) | 18700 nM (active) | – | – | inactive | inactive | 27 | – | inactive | – | – | – | – | – | –
6 | CCCc1cc(=O)[nH]c(=S)[nH]1 | 103 | 62.4 | 14.9 | inactive | inactive | inactive | inactive | – | – | inactive | inactive | 78.2 | – | – | – | – | – | – | – | –
7 | Nc1nc(Cl)nc2c1ncn2[C@H]1C[C@H](O)[C@@H](CO)O1 | 103 | 93.3 | 12 | inactive | inactive | 235 nM (active) | 372 nM (active) | 372 nM (active) | – | inactive | inactive | 114 | – | inactive | 95.9 nM (active) | – | – | – | – | –
8 | CC(C)C[C@H](NC(=O)[C@H](Cc1ccccc1)NC(=O)c1cnccn1)B(O)O | 3.13 | 3.61 | 3.36 | inactive | inactive | 33.2 nM (active) | 41.8 nM (active) | 16.6 nM (active) | 37.2 nM (active) | 12.6 nM (active) and 6.3 nM (active) | – | 7.61 | – | – | 3.7 nM (active) | 16.6 nM (active) | 1.7 nM (active) | 10.5 nM (active) | 14.8 nM (active) | –
9 | Nc1ccn([C@@H]2O[C@H](CO)[C@@H](O)C2O)c(=O)n1 (some centres undefined) | 107 | 225 | 92.2 | inactive | inactive | inactive | inactive | inactive | – | inactive | inactive | 71 | inactive | – | – | – | – | – | – | –
10 | CCN(CC)CCOc1ccc(Nc2ncc3cc(-c4c(Cl)cccc4Cl)c(=O)n(C)c3n2)cc1 | 4.26 | 4.53 | 2.59 | inactive | inactive | 1870 nM (active) | 3320 nM (active) | 235 nM (active) | 2640 nM (active) | – | – | 10.6 | – | 166 nM (active) | 1480 nM (active) | 662 nM (active) | 1050 nM (active) | 16600 nM (active) | 296 nM (active) | 13200 nM (active)
11 | COc1ccccc1N1CCN(CCN(C(=O)C2CCCCC2)c2ccccn2)CC1 | 83.7 | 39.9 | 80.8 | inactive | inactive | inactive | inactive | inactive | – | – | – | 40.7 | inactive | inactive | – | – | – | – | – | –
12 | O=c1c(O)c(-c2ccc(O)cc2O)oc2cc(O)cc(O)c12 | 99.8 | 74.1 | 84.9 | inactive | inactive | inactive | inactive | – | inactive | – | – | 111 | inactive | – | – | – | – | – | – | –
13 | CN(C)CCc1c[nH]c2ccc(Cn3cncn3)cc12 | 99.9 | 102 | 54.2 | inactive | inactive | inactive | inactive | inactive | – | inactive | inactive | 62.6 | – | – | – | – | – | – | – | –
14 | CCOC(=O)C1=C[C@@H](OC(CC)CC)[C@H](NC(C)=O)[C@@H](N)C1 | – | 152 | 106 | inactive | inactive | inactive | inactive | inactive | inactive | inactive | inactive | – | – | inactive | – | – | – | – | – | –
15 | O=C(CS(=O)Cc1ccco1)NCC=CCOc1cc(CN2CCCCC2)ccn1 (centres undefined) | 86.8 | 120 | 112 | inactive | inactive | inactive | inactive | inactive | inactive | inactive | inactive | 53.3 | – | inactive | – | – | – | – | – | –
16 | CCCCc1ccc2nc(NC(=O)OC)[nH]c2c1 | 27.6 | 47.1 | 13.4 | inactive | inactive | 10.5 nM (active) | 18.7 nM (active) | 9.3 nM (active) | – | – | inactive | 56.6 | – | 11.8 nM (active) and 111 nM (active) | – | – | – | – | – | –
